Experimental data published in PubChem BioAssay (NCI).
About 79,000 compounds went through this panel and 15% of them were active in at least one assay; those are over-represented in the sample as a whole. Cut-off read from the data, not from the text of the source: active = growth inhibition above about 70%; inactive = the rest.

Columns and labels:
[1] = NCI Yeast Anticancer Drug Screen. Data for the rad50 strain (AID 155);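 note: 0% = growth of vehicle-only cultures of the same strain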; conditions: S. cerevisiae rad50 strain growth inhibition; at 50.0 µM; active compounds read high
Procedure, shortened: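 Growth of the mutant yeast was measured after compound exposure and referenced to vehicle-treated cultures.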

[2] = NCI Yeast Anticancer Drug Screen. Data for the mec2-1 strain (AID 157); conditions: S. cerevisiae mec2-1 strain, at 50.0 µM, active compounds read high
Procedure, shortened: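 Test agents were screened against the mec2-1 yeast strain, with defined DNA repair or cell cycle alteration. Growth was scored as inhibition against vehicle-only controls.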

[3] = NCI Yeast Anticancer Drug Screen. Data for the sgs1 mgt1 strain (AID 161);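 note: 0% = growth of cultures given vehicle only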; conditions: S. cerevisiae sgs1 mgt1 strain, at 50.0 µM, active compounds read high
Procedure, shortened: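 Read-out: growth inhibition vs vehicle controls. Cells: mutant yeast strain deficient in DNA damage repair.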

[4] = NCI Yeast Anticancer Drug Screen. Data for the bub3 strain (AID 167); conditions: S. cerevisiae bub3 mutant strain, at 50.0 µM, active compounds read high
Procedure, shortened: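 Whole-cell yeast assay. The mutant strain was incubated with compounds, and growth inhibition was determined by comparison with vehicle-treated cells.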

[5] = NCI Yeast Anticancer Drug Screen. Data for the mlh1 rad18 strain (AID 175); conditions: S. cerevisiae mlh1 rad18 strain growth inhibition; at 50.0 µM; active compounds read high
Procedure, shortened: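 In this whole-cell yeast screen, a strain with altered DNA damage repair is challenged with compound, and its growth is measured against matched vehicle-treated controls.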

[6] = NCI Yeast Anticancer Drug Screen. Data for the cln2 rad14 strain (AID 165);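 note: 0% = growth equal to vehicle treated cultures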; conditions: S. cerevisiae cln2 rad14 strain, at 50.0 µM, active compounds read high
Procedure, shortened: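 Growth of compound-exposed yeast (cln2 rad14 genotype) measured and expressed as inhibition relative to vehicle.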

Measured: growth inhibition

CN1C/C(=C\C=C\c2ccccc2)C(=O)/C(=C/C=C/c2ccccc2)C1
inactive: [1] 66.7% | [2] 16.9% | [3] 14.8% | [4] 11.2% | [5] 0.2%

CCOC(=O)C(C)Sc1ncnc2nc[nH]c12 (stereo not given)
inactive: [1] -12.8% | [2] 4.4% | [3] -3.15% | [4] 18% | [5] -0.9%

O=c1c(-c2ccc(O)cc2)coc2cc(OC3OC(CO)C(O)C(O)C3O)cc(O)c12 (stereo not given)
inactive: [1] -35.5% | [2] -26.8% | [3] -40.8% | [4] -60.2% | [5] -83.3%

CCOC(=O)CC1(C)OCC(c2ccccc2)O1 (stereo not given)
inactive: [1] 8.8% | [2] -0.55% | [3] -3.6% | [4] 9.35% | [5] -3.1%

O=C(C[n+]1ccncc1)c1ccc2c(c1)CCCC2
inactive: [1] -8.7% | [2] 10.8% | [3] 14.7% | [4] 46.1% | [5] 20.5%

CC(O)COc1ccccc1Cl (stereo not given)
inactive: [1] 5.2% | [2] -2% | [3] 16.5% | [4] -0.4% | [5] 6.85%

COC(=O)C1CCC(/C(C#N)=C2/CCC(C(=O)OC)[N-]2)=N1.COC(=O)C1CCC(/C(C#N)=C2/CCC(C(=O)OC)[N-]2)=N1.[Cu+2] (stereo not given)
inactive: [1] -13.8% | [2] -24.2% | [3] 3.5% | [4] -24.5% | [5] 11.2%

CC1SCC(=O)N1c1nncs1 (stereo not given)
inactive: [1] -3.05% | [2] -0.75% | [3] -51.9% | [4] -2.1% | [5] -46.6%

C/C(=N/NC(N)=O)c1c(C)c(Cl)cc(Cl)c1OCCCC(C)C
inactive: [1] -8.1% | [2] -3.05% | [3] 0.45% | [4] 22.9% | [5] -10.6%

CC1(C)Cc2cccc(OC(=O)NO)c2O1
inactive: [1] -0.65% | [2] 24.4% | [3] 0.45% | [4] -3.1% | [5] 9%

NNc1cccc(Cl)n1
inactive: [1] 6.65% | [2] -4.7% | [3] -5.5% | [4] -9.8% | [5] 8.05%

CC1(C)OC2COC(CNCC3OCC4OC(C)(C)OC34)C2O1 (stereo not given)
inactive: [1] 3% | [2] -14.4% | [3] -6.75% | [4] -14.8% | [5] 4.55%

CC1CCCC(C(O)CC2CC(=O)NC(=O)C2)C1O (stereo not given)
inactive: [1] 17.4% | [2] -3.65% | [3] 3.5% | [4] 1.7% | [5] 4.45%

CCCCCCCCCCCCCCNC(=O)CCl
inactive: [1] 14.8% | [2] -17.5% | [3] -5.8% | [4] -9.25% | [5] -16.2%

CCOC(=O)c1ccc(NC(=O)Sc2ccccc2C)cc1
inactive: [1] 5.55% | [2] 12.9% | [3] 11.3% | [4] 28% | [5] 13.6%

CCOC(=O)/C(C#N)=C/c1c[nH]c2ccccc12
inactive: [1] 19.6% | [2] 6.05% | [3] 3.5% | [4] 19.3% | [5] 31.4%

Cc1ccc(NC(=O)OCCN(C)C)cc1Cl
inactive: [1] -6.75% | [2] -25.8% | [3] 16.4% | [4] 8.2% | [5] -4.6%

CCCC(CO)OC(=O)Nc1ccc(-c2ccccc2)cc1 (stereo not given)
inactive: [1] -7.75% | [2] -1.1% | [3] -2.15% | [4] 27.4% | [5] 11.9%

C=C[C@]1(C)C[C@@H](OC(=O)CO)[C@@]2(C)[C@H](C)CC[C@]3(CCC(=O)[C@H]32)[C@@H](C)[C@@H]1O
inactive: [1] -28.6% | [2] -23.3% | [3] 14.3% | [4] -49.4% | [5] -2.15%

c1cncc(CNc2ncn[nH]2)c1
inactive: [1] -2.5% | [2] 8.3% | [3] -24.1% | [4] -24.9% | [5] -29.8%

COc1cc(C(=O)O)c([N+](=O)[O-])c(OC)c1OC
inactive: [1] -12.3% | [2] -6.35% | [3] -18.1% | [4] -29.9% | [5] -7.5%

Cc1ccc(C(=O)Nc2ccc3c(c2)Cc2ccccc2-3)cc1
inactive: [1] -19.3% | [2] -23.6% | [3] -7.45% | [4] -20.6% | [5] -10.8%

CSCCC(NCc1c(O)ccc2c(C)cc(=O)oc12)C(=O)O (stereo not given)
inactive: [1] 16.5% | [2] 0.85% | [3] 14% | [4] -1.05% | [5] 26.7%

Clc1ccccc1CN1COc2c(ccc3ccccc23)C1
inactive: [1] 35.5% | [2] 14.3% | [3] 32.6% | [4] 25.5% | [5] 22.6%

CCS(=O)(=O)N(CC(=O)O)Cc1ccccc1
inactive: [1] -4.95% | [2] 7.3% | [3] -13.4% | [4] 6.8% | [5] 0.65%

C[Si](C)(C)Nc1ncnc2c1ncn2[Si](C)(C)C
inactive: [1] 14.6% | [2] 4.85% | [3] 21.6% | [4] 2.85% | [5] 7.05%

CN=C(N)SCCSC(N)=NC
inactive: [1] -12.3% | [2] -18.2% | [3] 0.25% | [4] 11.5% | [5] -5.15%

C=C(Cl)C(=C)CCC(Cl)C(C)(C)Cl (stereo not given)
inactive: [1] 12.6% | [2] 9.4% | [3] -13.7% | [4] -16.8% | [5] -8.4%

N/C(=N\Cl)C(Cl)(Cl)Cl
inactive: [1] -17.9% | [2] -16.5% | [3] 6.25% | [4] 2.1% | [5] -21.4%

CCCCCC(/C=C/[C@@H]1[C@H]2CC(=O)O[C@H]2C[C@H]1N1CCOCC1)OC1CCCO1 (stereo not given in full)
inactive: [1] 0.2% | [2] -6.3% | [3] 11.8% | [4] -29.6% | [5] 11.8%

CC(C(=O)O)c1ncnn1-c1ccccc1 (stereo not given)
inactive: [1] -3.35% | [2] 41% | [6] 4.85% | [4] 10.6% | [5] 2.65%
